In PubChem BioAssay (NCATS):
Inconclusive results are not listed. A call without a number means that no potency is given here. Activity calls are given as the source filed them. The call rests on the fitted dose curve; in most records, active means well fitted cell-killing curve with a large enough effect; inconclusive means small, poorly fitted or top-dose-only effect, or effect the other way; inactive means no such curve, though single readings can be large or run the other way.

Assay: qHTS of pediatric cancer cell lines to identify multiple opportunities for drug repurposing: Confirmatory screen for Saos-2 cells (AID 1347127); further: nearly all actives have a fitted effect of over 60% in size
Conditions: Saos-2 osteosarcoma cell viability; series mostly up to 45.9 µM
Source text: Drug repurposing or repositioning has been offered as a strategy for drug development in oncology programs. This approach has special potential for childhood cancers and other rare or orphan diseases, where the expected return on new drug development has been a disincentive to pharmaceuticals.
In this project we exploit the poly-pharmacology of drugs to discover new indications via phenotypic screening of a panel of 19 well-characterized cell lines derived from solid tumors seen in children and adolescents. The goal is to identify approved drugs with previously unrecognized anticancer properties that has the potential to reveal new mechanisms and biological processes involved in carcinogenesis or drug resistance. We employed a titration-based paradigm (quantitative high-throughput screening or qHTS), where all compounds were tested at multiple concentrations for their effect on cell viability. Concentration-response curves (CRCs) were derived directly from the primary screen, and both potency and efficacy values were used to identify compounds with robust bioactivity profiles. We screened the NIH Chemical Genomics Center (NCGC) Pharmaceutical Collection (NPC) and Mechanism Interrogation Plate (MIPE) small molecule collections of approved and investigational compounds against these cell lines; and measured metabolically active cells after 48 hours of compound treatment as a proxy for cell viability.
Assay Submitter: Nathalia J. Martinez, National Center for Advancing Translational Sciences, National Institutes of Health, Rockville, MD, USA; email: natalia.martinez@nih.gov
[1] Shen, M et al. Quantitative high-throughput phenotypic screening of pediatric cancer cell lines identifies multiple opportunities for drug repurposing. Oncotarget 2017 Dec 19;9(4):4758-4772. PMID 29435139.
The cells were obtained from University of North Carolina (UNC), Pediatric Preclinical Testing Program (PPT), and Coriell Institute (CI).
qHTS cell viability assay:
Cells were assayed in growth media at a density of 500-1,000 cells/well. Five microliters of cells were dispensed into 1,536-well, white, solid-bottom, TC-treated plates (Greiner Bio One) using a multidrop dispenser and incubated at 37 degrees C, 5% CO2, under a humidified atmosphere for 5 hours. Twenty-three nanoliters of compounds and controls (neutral control DMSO or positive control bortezomib at final concentration of 2.3 µM) were subsequently transferred by Kalypsys pintool. For primary screens, the MIPE collection was tested at 11-point dilutions (final concentrations range from 0.78 nM to 46 µM) and the NPC collection at 8-point dilutions (final concentrations range from 0.59 nM to 46 µM). Compounds tested in follow-up screens were assayed at 11-point dilutions. Cells were incubated for 48 hours, followed by addition of 3 µL of CellTiter-Glo (Promega). After a 15 min incubation at room temperature, samples were analyzed for luminescence intensity using a ViewLux High-throughput CCD imager equipped with clear filters.
Potency means the concentration at half of the fitted maximal effect.

Structure (SMILES) | Potency
CNCc1ccc(-c2[nH]c3cc(F)cc4c3c2CCNC4=O)cc1 | inactive
CN1CCN(CCCN2c3ccccc3Sc3ccc(C(F)(F)F)cc32)CC1 | 20800 nM (active)
Cc1c(C)c2c(c(C)c1O)CCC(C)(COc1ccc(CC3SC(=O)NC3=O)cc1)O2 (centres undefined) | inactive
O=NN(CCCl)C(=O)NCCCl | inactive
OC(CN1CCC(Cc2ccc(F)cc2)CC1)c1ccc(Cl)cc1 (centres undefined) | inactive
COc1ccc(-c2oc3cc(OC)ccc3c2C(=O)c2ccc(C#N)cc2)cc1 | inactive
CCN(CC)CCCC(C)Nc1ccnc2cc(Cl)ccc12 (centres undefined) | inactive
Cn1cnc([N+](=O)[O-])c1Sc1ncnc2nc[nH]c12 | inactive
Cc1c(CN2CCN(C(=O)C(C)C)CC2)sc2c(N3CCOCC3)nc(-c3cnc(N)nc3)nc12 | 928 nM (active)
C#Cc1cccc(Nc2ncnc3cc(OCCOC)c(OCCOC)cc23)c1 | inactive
Oc1cccc(-c2nc(N3CCOCC3)c3oc4ncccc4c3n2)c1 | 380 nM (active)
COc1cc(Nc2ncc3c(n2)-c2ccc(Cl)cc2C(c2c(F)cccc2OC)=NC3)ccc1C(=O)O | 18500 nM (active)
COc1ccc(-c2ccc3c(N4CCOC[C@H]4C)nc(N4CCOC[C@H]4C)nc3n2)cc1CO | 928 nM (active)
CCC(C)n1ncn(-c2ccc(N3CCN(c4ccc(OC[C@H]5CO[C@](Cn6cncn6)(c6ccc(Cl)cc6Cl)O5)cc4)CC3)cc2)c1=O (some centres undefined) | inactive
Cc1cn[nH]c1 | inactive
O=C(c1cc(Cc2n[nH]c(=O)c3ccccc23)ccc1F)N1CCN(C(=O)C2CC2)CC1 | inactive
CCC(C)(C)C(=O)O[C@H]1C[C@@H](C)C=C2C=C[C@H](C)[C@H](CC[C@@H]3C[C@@H](O)CC(=O)O3)[C@H]21 | 2330 nM (active)
NC(=O)c1ccc(I)c([N+](=O)[O-])c1 | inactive
Cn1cnc2c(F)c(Nc3ccc(Br)cc3Cl)c(C(=O)NOCCO)cc21 | inactive
Nc1nc2c(ncn2COCCO)c(=O)[nH]1 | inactive
C[C@]1(c2nc3c(C(N)=O)cccc3[nH]2)CCCN1 | inactive
NCCCC(N)(C(=O)O)C(F)F (centres undefined) | inactive
Cc1oncc1C(=O)Nc1ccc(C(F)(F)F)cc1 | inactive
O=C(NOC[C@H](O)CO)c1ccc(F)c(F)c1Nc1ccc(I)cc1F | inactive
